# How the values were obtained:
# Assay in all cases: SPOT peptide array binding signal intensity (averaged, normalized) (arbitrary units (background-subtracted, floor 0; scale differs between SH3 domains)); higher = stronger binding of the SH3 domain to the peptide
# [1] = molecular target: CaNbp2
# Procedure, shortened: (§1)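 GST-fused SH3 domains from four yeast species were expressed in E. coli BL21(DE3), purified on glutathione Sepharose and incubated at 10 μg/ml overnight at 4°C in TBS-based blocking buffer on cellulose membranes carrying synthetic 15-mer peptides, with cysteines replaced by serines. Bound protein was detected with anti-GST antibody, an HRP anti-mouse secondary and luminol, then imaged and quantified with Genespotter. Binding signal is the normalized, background-subtracted spot intensity averaged over replicates, in arbitrary units that differ between domains.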
# [2] = molecular target: CaRvs167
# Procedure, shortened: as §1
# [3] = molecular target: CaRvs167-3
# Procedure, shortened: as §1
# [4] = molecular target: CaSho1
# Procedure, shortened: as §1
# [5] = molecular target: CaSla1-D1-D2
# Procedure, shortened: as §1
# [6] = molecular target: CaSla1-D3
# Procedure, shortened: as §1
# [7] = molecular target: ScAbp1
# Procedure, shortened: as §1
# [8] = molecular target: ScBbc1
# Procedure, shortened: as §1
# [9] = molecular target: ScBem1-D1
# Procedure, shortened: as §1
# [10] = molecular target: ScBzz1-D1
# Procedure, shortened: as §1
# [11] = molecular target: ScBzz1-D2
# Procedure, shortened: as §1
# [12] = molecular target: ScCyk3
# Procedure, shortened: as §1
# [13] = molecular target: ScFus1
# Procedure, shortened: as §1
# [14] = molecular target: ScHof1
# Procedure, shortened: as §1
# [15] = molecular target: ScHse1
# Procedure, shortened: as §1
# [16] = molecular target: ScLsb1
# Procedure, shortened: as §1
# [17] = molecular target: ScLsb2
# Procedure, shortened: as §1
# [18] = molecular target: ScLsb3
# Procedure, shortened: as §1
# [19] = molecular target: ScLsb4
# Procedure, shortened: as §1
# [20] = molecular target: ScMyo3
# Procedure, shortened: as §1
# [21] = molecular target: ScMyo5
# Procedure, shortened: as §1
# [22] = molecular target: ScNbp2
# Procedure, shortened: as §1
# [23] = molecular target: ScPex13
# Procedure, shortened: as §1
# [24] = molecular target: ScRvs167
# Procedure, shortened: as §1
# [25] = molecular target: ScSho1
# Procedure, shortened: as §1
# [26] = molecular target: ScSla1-D1-D2
# Procedure, shortened: as §1
# [27] = molecular target: ScSla1-D3
# Procedure, shortened: as §1
# [28] = molecular target: SpAbp1-D1
# Procedure, shortened: as §1
# [29] = molecular target: SpBbc1
# Procedure, shortened: as §1
# [30] = molecular target: SpBzz1-D1
# Procedure, shortened: as §1
# [31] = molecular target: SpBzz1-D2
# Procedure, shortened: as §1
# [32] = molecular target: SpCyk3
# Procedure, shortened: as §1
# [33] = molecular target: SpHof1
# Procedure, shortened: as §1
# [34] = molecular target: SpHof1-2
# Procedure, shortened: as §1
# [35] = molecular target: SpHof1-3
# Procedure, shortened: as §1
# [36] = molecular target: SpHse1
# Procedure, shortened: as §1
# [37] = molecular target: SpLsb1
# Procedure, shortened: as §1
# [38] = molecular target: SpLsb4
# Procedure, shortened: as §1
# [39] = molecular target: SpMyo1
# Procedure, shortened: as §1
# [40] = molecular target: SpNbp2
# Procedure, shortened: as §1
# [41] = molecular target: SpPex13
# Procedure, shortened: as §1
# [42] = molecular target: SpRvs167
# Procedure, shortened: as §1
# [43] = molecular target: SpSla1-D1-D2
# Procedure, shortened: as §1
# [44] = molecular target: SpSla1-D3
# Procedure, shortened: as §1
# [45] = molecular target: AgAbp1
# Procedure, shortened: as §1
# [46] = molecular target: AgBbc1
# Procedure, shortened: as §1
# [47] = molecular target: AgBem1-D1
# Procedure, shortened: as §1
# [48] = molecular target: AgBzz1-D1
# Procedure, shortened: as §1
# [49] = molecular target: AgBzz1-D2
# Procedure, shortened: as §1
# [50] = molecular target: AgCyk3
# Procedure, shortened: as §1
# [51] = molecular target: AgFus1
# Procedure, shortened: as §1
# [52] = molecular target: AgHof1
# Procedure, shortened: as §1
# [53] = molecular target: AgHse1
# Procedure, shortened: as §1
# [54] = molecular target: AgLsb1
# Procedure, shortened: as §1
# [55] = molecular target: AgLsb4
# Procedure, shortened: as §1
# [56] = molecular target: AgMyo5
# Procedure, shortened: as §1
# [57] = molecular target: AgNbp2
# Procedure, shortened: as §1
# [58] = molecular target: AgRvs167
# Procedure, shortened: as §1
# [59] = molecular target: AgSho1
# Procedure, shortened: as §1
# [60] = molecular target: AgSla1-D1-D2
# Procedure, shortened: as §1
# [61] = molecular target: AgSla1-D3
# Procedure, shortened: as §1
# [62] = molecular target: CaAbp1-D1
# Procedure, shortened: as §1
# [63] = molecular target: CaAbp1-D2
# Procedure, shortened: as §1
# [64] = molecular target: CaBbc1
# Procedure, shortened: as §1
# [65] = molecular target: CaBem1-D1
# Procedure, shortened: as §1
# [66] = molecular target: CaBzz1-D1
# Procedure, shortened: as §1
# [67] = molecular target: CaBzz1-D2
# Procedure, shortened: as §1
# [68] = molecular target: CaCyk3
# Procedure, shortened: as §1
# [69] = molecular target: CaFus1
# Procedure, shortened: as §1
# [70] = molecular target: CaHof1
# Procedure, shortened: as §1
# [71] = molecular target: CaHse1
# Procedure, shortened: as §1
# [72] = molecular target: CaLsb1
# Procedure, shortened: as §1
# [73] = molecular target: CaLsb4
# Procedure, shortened: as §1
# [74] = molecular target: CaMyo5
# Procedure, shortened: as §1
binder,measurement,setting,value
IFLRISINFPLNYPN,SPOT peptide array binding signal intensity,[1],2110
same,SPOT peptide array binding signal intensity,[2],750
same,SPOT peptide array binding signal intensity,[3],1500
same,SPOT peptide array binding signal intensity,[4],2060
same,SPOT peptide array binding signal intensity,[5],602
same,SPOT peptide array binding signal intensity,[6],1050
same,SPOT peptide array binding signal intensity,[7],93.2
same,SPOT peptide array binding signal intensity,[8],59.9
same,SPOT peptide array binding signal intensity,[9],194
same,SPOT peptide array binding signal intensity,[10],558
same,SPOT peptide array binding signal intensity,[11],2990
same,SPOT peptide array binding signal intensity,[12],127
same,SPOT peptide array binding signal intensity,[13],5050
same,SPOT peptide array binding signal intensity,[14],30.8
same,SPOT peptide array binding signal intensity,[15],3840
same,SPOT peptide array binding signal intensity,[16],12.8
same,SPOT peptide array binding signal intensity,[17],64
same,SPOT peptide array binding signal intensity,[18],1490
same,SPOT peptide array binding signal intensity,[19],396
same,SPOT peptide array binding signal intensity,[20],32.5
same,SPOT peptide array binding signal intensity,[21],114
same,SPOT peptide array binding signal intensity,[22],2820
same,SPOT peptide array binding signal intensity,[23],516
same,SPOT peptide array binding signal intensity,[24],223
same,SPOT peptide array binding signal intensity,[25],6350
same,SPOT peptide array binding signal intensity,[26],880
same,SPOT peptide array binding signal intensity,[27],344
same,SPOT peptide array binding signal intensity,[28],211
same,SPOT peptide array binding signal intensity,[29],238
same,SPOT peptide array binding signal intensity,[30],1240
same,SPOT peptide array binding signal intensity,[31],97
same,SPOT peptide array binding signal intensity,[32],35
same,SPOT peptide array binding signal intensity,[33],342
same,SPOT peptide array binding signal intensity,[34],157
same,SPOT peptide array binding signal intensity,[35],1040
same,SPOT peptide array binding signal intensity,[36],2240
same,SPOT peptide array binding signal intensity,[37],33
same,SPOT peptide array binding signal intensity,[38],625
same,SPOT peptide array binding signal intensity,[39],168
same,SPOT peptide array binding signal intensity,[40],1680
same,SPOT peptide array binding signal intensity,[41],1640
same,SPOT peptide array binding signal intensity,[42],239
same,SPOT peptide array binding signal intensity,[43],68
same,SPOT peptide array binding signal intensity,[44],512
LRIKRKPVQTFFEFI,SPOT peptide array binding signal intensity,[45],76
same,SPOT peptide array binding signal intensity,[46],24.2
same,SPOT peptide array binding signal intensity,[47],212
same,SPOT peptide array binding signal intensity,[48],109
same,SPOT peptide array binding signal intensity,[49],42
same,SPOT peptide array binding signal intensity,[50],4
same,SPOT peptide array binding signal intensity,[51],398
same,SPOT peptide array binding signal intensity,[52],19.5
same,SPOT peptide array binding signal intensity,[53],960
same,SPOT peptide array binding signal intensity,[54],1
same,SPOT peptide array binding signal intensity,[55],136
same,SPOT peptide array binding signal intensity,[56],0.5
same,SPOT peptide array binding signal intensity,[57],72
same,SPOT peptide array binding signal intensity,[58],4.33
same,SPOT peptide array binding signal intensity,[59],49
same,SPOT peptide array binding signal intensity,[60],432
same,SPOT peptide array binding signal intensity,[61],10.5
same,SPOT peptide array binding signal intensity,[62],816
same,SPOT peptide array binding signal intensity,[63],948
same,SPOT peptide array binding signal intensity,[64],91.2
same,SPOT peptide array binding signal intensity,[65],16
same,SPOT peptide array binding signal intensity,[66],107
same,SPOT peptide array binding signal intensity,[67],59.2
same,SPOT peptide array binding signal intensity,[68],18
same,SPOT peptide array binding signal intensity,[69],1010
same,SPOT peptide array binding signal intensity,[70],≤ 0
same,SPOT peptide array binding signal intensity,[71],15
same,SPOT peptide array binding signal intensity,[72],0.5
same,SPOT peptide array binding signal intensity,[73],59
same,SPOT peptide array binding signal intensity,[74],14
same,SPOT peptide array binding signal intensity,[1],468
same,SPOT peptide array binding signal intensity,[2],16.5
same,SPOT peptide array binding signal intensity,[3],843
same,SPOT peptide array binding signal intensity,[4],1260
same,SPOT peptide array binding signal intensity,[5],37
same,SPOT peptide array binding signal intensity,[6],37
same,SPOT peptide array binding signal intensity,[7],355
same,SPOT peptide array binding signal intensity,[8],6.75
same,SPOT peptide array binding signal intensity,[9],57
same,SPOT peptide array binding signal intensity,[10],39.5
same,SPOT peptide array binding signal intensity,[11],49.5
same,SPOT peptide array binding signal intensity,[12],138
same,SPOT peptide array binding signal intensity,[13],651
same,SPOT peptide array binding signal intensity,[14],5.5
same,SPOT peptide array binding signal intensity,[15],1800
same,SPOT peptide array binding signal intensity,[16],21.2
same,SPOT peptide array binding signal intensity,[17],5.5
same,SPOT peptide array binding signal intensity,[18],156
same,SPOT peptide array binding signal intensity,[19],23
same,SPOT peptide array binding signal intensity,[20],7
same,SPOT peptide array binding signal intensity,[21],1.75
same,SPOT peptide array binding signal intensity,[22],150
same,SPOT peptide array binding signal intensity,[23],18
same,SPOT peptide array binding signal intensity,[24],24.2
same,SPOT peptide array binding signal intensity,[25],718
same,SPOT peptide array binding signal intensity,[26],220
same,SPOT peptide array binding signal intensity,[27],14
same,SPOT peptide array binding signal intensity,[28],228
same,SPOT peptide array binding signal intensity,[29],5
same,SPOT peptide array binding signal intensity,[30],128

# From the supplement of paper PMC4466140
